Laboratory results: PubChem BioAssay (Tox21)
Several values for one entry are separate records, joined by “and”; a condition that tells them apart may be missing. Equal values may be shown once. Results filed as inconclusive are left out. A number with no mark means an inactive call. Activity calls are given as the source filed them. The call rests on the fitted dose curve; in most records, active means well fitted curve in the direction sought with a large enough effect in the repeat runs; inconclusive means weak or mixed curves; inactive means no such curve, though single readings can be large; an effect the other way counts as inactive or inconclusive.

Experiment: qHTS assay to identify small molecule antagonists of the retinoid acid receptor (RAR) signaling pathway - cell viability counter screen (AID 1159551); further: nearly all actives have a fitted effect of over 35% in size
Settings: C3RL4 cells viability, ATP luminescence (CellTiter-Glo), 6 h; series mostly up to 92.4 µM; activity change, negative = cytotoxicity: at the top concentration
Summary of the method: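 Cells (C3RL4) are plated, incubated overnight, dosed with compound in DMSO, then given retinol at 1 uM final. After 6 h at 37 C, CellTiter-Glo is added and luminescence read following 30 min at room temperature.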
On the % scale 0 is the no-effect control and ±100 the full control effect; potency means the concentration at half of the fitted maximal effect.

SMILES | activity change, negative = cytotoxicity | Potency
COC1CC(=C(c2cccs2)c2cccs2)C[N+](C)(C)C1 (stereo not drawn) | 2.31% [at 42.5 µM] | –
O=S(=O)(Cl)Cl | 0.181% | –
CCCCNC(=O)OCC#CI | – | 68.2 µM (active)
Cc1cnc(C2=NC(C)(C(C)C)C(=O)N2)c(C(=O)O)c1 (stereo not drawn) | 1.22% | –
CCOC(=O)C1OC1(C)c1ccccc1 (stereo not drawn) | – | inactive
c1ccc2sc(SNC3CCCCC3)nc2c1 | – | inactive
CN1CC[C@]23c4c5ccc(O)c4O[C@H]2[C@@H](O)C=C[C@H]3[C@H]1C5 | 1.64% | –
O=CC=O | 4.84% | –
Nc1ccccc1C(=O)OCC(O)CO (stereo not drawn) | 0.381% [at 42.5 µM] | –
C[C@]12CC[C@H]3[C@@H](CCC4=CC(=O)CC[C@@H]43)[C@@H]1CC[C@@H]2OC(=O)CCc1ccccc1 | -7.18% [at 42.5 µM] | –
CN1C(=O)CN=C(c2ccccc2)c2cc([N+](=O)[O-])ccc21 | 0.313% [at 42.5 µM] | –
CC(Oc1cc(Cl)c(Cl)cc1Cl)C(=O)O (stereo not drawn) | 1.89% | –
CCC(C)Cl (stereo not drawn) | 3.1% | –
CC(C)(C)c1ccc(CCOc2ncnc3ccccc23)cc1 | -0.2% | –
CC(C)(C)OOC(C)(C)CCC(C)(C)OOC(C)(C)C | 3.81% | –
CCC(C)(C)c1ccc(O)c(C(C)(C)CC)c1 | – | 53.9 µM (active) and 30.6 µM (active)
CC(C)c1ccc(OP(=O)(Oc2ccc(C(C)C)cc2)Oc2ccc(C(C)C)cc2)cc1 | – | inactive
C[C@H]1O[C@H](OC2[C@@H](O)[C@@H](O)C(O)[C@H](O)[C@H]2O)[C@@H](N)C[C@@H]1N=C(N)C(=O)O (stereo partly drawn) | 0.983% | –
C=CC(C)(CCC=C(C)C)OC(=O)c1ccccc1N (stereo not drawn) | -0.737% | –
CC(C)(C)NCC(O)c1cc(Cl)c(N)c(C(F)(F)F)c1 (stereo not drawn) | 0.928% [at 42.5 µM] | –

SMILES | activity change, negative = cytotoxicity | Potency
C=C(Cl)Cl | 3.1% | –
C#C[C@]1(O)CC[C@H]2[C@@H]3CCC4=CC(=O)CCC4=C3C=C[C@@]21CC | -1.25% [at 42.5 µM] | –
CON(C)C(=O)Nc1ccc(Cl)cc1 | 0.0712% | –
CN(C1CCCCC1)C1CCCCC1 | -0.363% | –
O=C(O)C(F)(F)C(F)(F)C(F)(F)C(F)(F)C(F)(F)C(F)(F)C(F)(F)C(F)(F)F | 1.62% | –
CCCCCCCCCCCCCCCl | 2.86% | –
Clc1ccc2ccccc2c1 | -0.644% | –
CC[N+]1(C)CCCC(OC(=O)C(O)(c2ccccc2)c2ccccc2)C1 (stereo not drawn) | 0.858% [at 42.5 µM] | –
COc1ccccc1N1CCNCC1 | 3.3% [at 42.5 µM] | –
C[N+]1(CCC(C(N)=O)(c2ccccc2)c2ccccc2)CCCCC1 | 2.3% [at 42.5 µM] | –
CCC1CCC(=O)O1 (stereo not drawn) | 3.34% | –
C[CH2][Hg][S]c1ccccc1C(=O)O | – | 13.7 µM (active) and 18.8 µM (active)
c1ccc2c(c1)-c1cccc3cccc-2c13 | – | inactive
C[N+](C)(C)CCOC(=O)C(O)(c1ccccc1)c1ccccc1 | 0.0012% [at 42.5 µM] | –
CCCCCBr | 6.27% | –
Cc1nnc(-c2ccccc2)c(=O)n1N | 4.55% | –
FC(F)OC(F)(F)C(F)Cl (stereo not drawn) | 1.98% | –
C#CC(O)(C=CCl)CC (stereo not drawn) | -0.353% [at 42.5 µM] | –
O=C=NC1CCCCC1 | -1.74% | –

Experiment: qHTS assay to identify small molecule antagonists of the retinoic acid receptor (RAR) signaling pathway (AID 1159552; further: nearly all actives have a fitted effect of over 50% in size)
Settings: C3RL4 RARE luciferase reporter, retinol-stimulated, 6 h; series mostly up to 92.4 µM; activity, negative = inhibition: at the top concentration
Summary of the method: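 C3RL4 RARE-luc cells, overnight plating; retinol 1 uM final added right after compound; 6 hr 37 C; luciferase read at 30 min RT.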

SMILES | activity, negative = inhibition | Potency
O=S(=O)(Cl)Cl | -4.98% | –
CCCCNC(=O)OCC#CI | – | 43.1 µM (active) and 54.5 µM (active)
Cc1cnc(C2=NC(C)(C(C)C)C(=O)N2)c(C(=O)O)c1 (stereo not drawn) | 7.18% | –
c1ccc2sc(SNC3CCCCC3)nc2c1 | – | inactive
O=CC=O | -17.2% | –
Nc1ccccc1C(=O)OCC(O)CO (stereo not drawn) | 18.2% [at 42.5 µM] | –
C[C@]12CC[C@H]3[C@@H](CCC4=CC(=O)CC[C@@H]43)[C@@H]1CC[C@@H]2OC(=O)CCc1ccccc1 | -17.8% [at 42.5 µM] | –
CN1C(=O)CN=C(c2ccccc2)c2cc([N+](=O)[O-])ccc21 | 4.07% [at 42.5 µM] | –
CCC(C)Cl (stereo not drawn) | 32.9% | –
CC(C)(C)c1ccc(CCOc2ncnc3ccccc23)cc1 | -1.02% | –
CC(C)(C)OOC(C)(C)CCC(C)(C)OOC(C)(C)C | 6.76% | –
CCC(C)(C)c1ccc(O)c(C(C)(C)CC)c1 | – | 24.3 µM (active)
CC(C)c1ccc(OP(=O)(Oc2ccc(C(C)C)cc2)Oc2ccc(C(C)C)cc2)cc1 | – | 54.9 µM (active)
C[C@H]1O[C@H](OC2[C@@H](O)[C@@H](O)C(O)[C@H](O)[C@H]2O)[C@@H](N)C[C@@H]1N=C(N)C(=O)O (stereo partly drawn) | -10.3% | –
C=CC(C)(CCC=C(C)C)OC(=O)c1ccccc1N (stereo not drawn) | -5.25% | –
CC(C)(C)NCC(O)c1cc(Cl)c(N)c(C(F)(F)F)c1 (stereo not drawn) | 2.59% [at 42.5 µM] | –
C#C[C@]1(O)CC[C@H]2[C@@H]3CCC4=CC(=O)CCC4=C3C=C[C@@]21CC | – | 9.44 µM (active)
CON(C)C(=O)Nc1ccc(Cl)cc1 | 57.5% | –
CN(C1CCCCC1)C1CCCCC1 | 0.177% | –
CCCCCCCCCCCCCCCl | 10.3% | –
Clc1ccc2ccccc2c1 | 4.04% | –
CCC1CCC(=O)O1 (stereo not drawn) | 16.5% | –
C[CH2][Hg][S]c1ccccc1C(=O)O | – | 1.93 µM (active) and 2.66 µM (active)
c1ccc2c(c1)-c1cccc3cccc-2c13 | – | inactive
CCCCCBr | 15% | –
Cc1nnc(-c2ccccc2)c(=O)n1N | 28.1% | –
FC(F)OC(F)(F)C(F)Cl (stereo not drawn) | -4.11% | –
C#CC(O)(C=CCl)CC (stereo not drawn) | 0.555% [at 42.5 µM] | –
O=C=NC1CCCCC1 | 31.6% | –
